Here are results for 31 compounds from PubChem BioAssay (NCI).

What all share (test): NCI-60 one-dose screen, 48 h (100 = growth as untreated, 0 = no growth, -100 = all killed)
Details in all cases: 10 µM unless noted

The subject of experiment [1] is HCT-15 colon.
Experiment [2] deals with HT29 colon.
Experiment [3] concerns SNB-75 CNS.
In experiment [4] the test system is SNB-19 CNS.
Experiment [5] concerns SK-MEL-5 melanoma.
The test system of experiment [6] is UACC-62 melanoma.
Experiment [7] concerns LOX IMVI melanoma.
Experiment [8] has as its system SK-MEL-28 melanoma.
The subject of experiment [9] is PC-3 prostate.
Experiment [10] has as its system U251 CNS.

Compounds without any hit were thinned out: in the full panel of roughly 83,000, 20% have a hit.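 Single-dose data. Exposure time 48 hours. Values below 10 considered active.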 Unmarked numbers belong to inactive results. Calls of active or inactive are those of the source.

For `NC(=O)c1cc(Cl)ccc1NC(=O)/C=C/c1ccccc1`, the growth in experiment [1] was 27.3%; in experiment [2], 8.83% (active); in experiment [3] it was 0.0967% (active); in experiment [4], 26.7%; in experiment [5] it was 5.23% (active); in experiment [6], 47.7%. Further, the growth in experiment [7] is 53.3%; in [8], 40.6%.
`C=CC(=O)Nc1cccc(Nc2nc(SC)nc(-c3cccc([N+](=O)[O-])c3)c2C#N)c1`: the growth in experiment [1] is 52.2%; in experiment [2], 33.7%; in experiment [3], 23.2%; in experiment [4], 79.5%; in experiment [9], 37.5%; in experiment [7], 46.1%. Besides, the growth in [8] was 25.3%.
With `CC(=O)c1cc(C(=O)c2ccc3c(c2)Sc2ccccc2N3)n2ccccc12`, the growth is 17.9% in [1]; -13.1% (active) in experiment [2]; 13.1% in [3]; 30.9% in experiment [4]; 22.2% in experiment [9]; 20.8% in experiment [7].
For `O=[N+]([O-])c1ccc2c(c1)Cc1cc(F)ccc1-2`, the growth was 97.1% in [1]; 95.6% in [2]; 92.5% in experiment [4]; 93.1% in [10]; 86.4% in experiment [5]; 85.2% in experiment [6]. In addition, the growth is 103% in experiment [7] and 107% in [8].
Turning to `COc1ccc(C2CC(c3ccc(Cl)cc3)=NN2/C=C2\SC(=S)N(NC(=O)Cc3ccccc3Nc3c(Cl)cccc3Cl)C2=O)cc1` (configuration not stated), the growth is 68.7% in experiment [1]; 57.7% in experiment [2]; 18.2% in [4]; 54.1% in [10]; 81.9% in experiment [5]; 63.2% in [6]. Besides, the values for the growth in experiment [7] and in experiment [8] were 26.9% and 92.1%, respectively.
With `N#Cc1c(N)n(CCNC(=O)c2ccccc2)c2nc3ccccc3nc12`, the growth in experiment [1] was 111%; in experiment [2], 104%; in [4], 119%; in experiment [6] it was 103%; in experiment [7] it was 113%; in experiment [8], 123%.
Turning to `C=CC(=O)Nc1cccc(-c2nc(SC)nc(Nc3cccc(OC)c3)c2C#N)c1`, the growth in experiment [1] was 52.5%; in [2], 56.9%; in [4], 66.9%; in experiment [9], 53.1%; in [5] it was 77%; in experiment [6] it was 78.1%. Besides, the figures for the growth in experiment [7] and in experiment [8] were 72.1% and 87%, respectively.
As for `COc1ccc(SC2c3cc(OC)c(OC)cc3Oc3nc(N)c(C#N)c(N)c32)cc1` (configuration not stated), the growth in experiment [1] was -62.2% (active); in experiment [2], -24.9% (active); in [4] it was -83% (active); in [10] it was -98.6% (active); in experiment [9], -76.8% (active); in [6] it was -75.1% (active). The growth is -92.7% (active) in experiment [7] and -70.1% (active) in experiment [8].
For `CCOc1cc2ncc(C#N)c(Nc3ccc(OCc4cccc(F)c4)c(Cl)c3)c2cc1NC(=O)CC1CCSS1` (configuration not stated), the growth in experiment [1] was 66.4%; in experiment [2] it was 17.6%; in experiment [4] it was 81.5%; in experiment [10], 55.9%; in experiment [9] it was -42.7% (active); in experiment [6] it was 71.6%. Also, the growth was -35.3% (active) in experiment [7] and 34.9% in experiment [8].
As for `FC(F)(F)Oc1ccc2nc3nc4ccc[nH]c4cc3c2c1`, the growth in [1] was 87%; in experiment [2] it was 73.9%; in experiment [4], 58.3%; in [10], 65.6%; in experiment [9] it was 80%; in experiment [7], 80%. Besides, the growth in experiment [8] was 94.6%.
Consider `NNCCc1ccc(NC(=O)CCCc2ccc(/C=C/C(=O)NO)cc2)cc1`, for which the growth was 80.1% in experiment [1]; 66.4% in [2]; 58.5% in experiment [4]; 22.1% in [10]; 53.9% in [9]; 43% in [6]. In addition, the growth in experiment [7] was 44%; in [8], 73.2%.
Turning to `COc1cccc2c1C(=O)c1c(O)c3c(c(O)c1C2=O)C[C@](O)(C(=O)CO)C[C@H]3O[C@@H]1C[C@@H](NC(=O)CCCCCN(C)C2(c3ccc(F)cc3)CC3CCC2C3)[C@H](O)[C@@H](C)O1` (some centres not stated), the growth is 0.779% (active) in experiment [1]; -55.5% (active) in experiment [2]; 10.4% in experiment [4]; -82.7% (active) in experiment [9]; -90.5% (active) in [7].
As to `CC[C@@H]1O[C@H](O[C@@H](c2cnc[nH]2)[C@H](NC(=O)c2nc([C@H](CC(N)=O)NC[C@@H](N)C(N)=O)nc(N)c2C)C(=O)N[C@H](C)[C@H](O)[C@H](C)C(=O)N[C@@H](C(=O)NCCc2nc(-c3nc(C(=O)NCCCCN=C(N)N)cs3)cs2)[C@@H](C)O)[C@H](O[C@@H]2O[C@H](CO)[C@H](O)[C@H](OC(N)=O)[C@@H]2O)[C@H](C)[C@@H]1C`, the growth is 45.1% in experiment [1]; 53.9% in experiment [2]; 45.9% in [4]; 35.3% in experiment [10]; 71.2% in experiment [9]; 87.6% in experiment [8].
On to `O=C(O)c1c(=O)cccc2ssc12`, for which the growth in [1] was 4.16% (active); in experiment [2], -48.6% (active); in experiment [4] it was -74.4% (active); in experiment [9], -19.3% (active); in [6], 14.3%; in experiment [7], 1.04% (active). Also, in [8], the growth is 10.8%.
As for `CSc1ccc(-c2n[nH]nc2-c2cc3ccccc3s2)cc1`, the growth in experiment [1] was 28.7%; in experiment [2], 37.8%; in experiment [4], 55.7%; in experiment [10], 32.6%; in experiment [9], 56.7%; in [6], 47.5%. Besides, the growth is 34.9% in experiment [7] and 59.5% in experiment [8].
Regarding `OCCN1CCN(c2nc(Nc3ccc(-c4nc5ccccc5[nH]4)cc3)c3cn[nH]c3n2)CC1`, the growth in [1] was -78.9% (active); in experiment [2], -91.4% (active); in experiment [4], -76.7% (active); in [10] it was -99.7% (active); in [9], -76.1% (active); in experiment [7] it was -89.2% (active).
For `CC1=CC(=NN=c2cc(C)n([O-])c(C)c2)C=C(C)[N+]1=O`, the growth in experiment [1] is 94.4%; in [2], 74.6%; in experiment [4] it was 103%; in experiment [10], 91.2%; in experiment [9] it was 91.9%; in [6], 80.3%. The growth in experiment [7] was 41.7%; in experiment [8] it was 80.8%.
Regarding `Cc1ccc(/C=C2\SC(=S)N(CC(=O)NCCCN3CCOCC3)C2=O)cc1`, the growth in [1] was 96.3%; in [2], 109%; in experiment [4], 94.5%; in [10] it was 100%; in [5], 97.1%; in [6] it was 99.7%. Besides, the growth in experiment [7] was 91.7%; in experiment [8] it was 100%.
Turning to `COc1ccc(C2CC(c3ccc4ccccc4c3)=NN2/C=C2\SC(=S)N(NC(=O)Cc3ccccc3Nc3c(Cl)cccc3Cl)C2=O)cc1` (configuration not stated), the growth in experiment [1] was 19.4%; in experiment [2], 32.3%; in experiment [4], 32%; in experiment [10], 16.1%; in experiment [5] it was 19.6%; in experiment [6] it was 42.8%. Further, the growth in experiment [7] was 37.1%; in [8] it was 57%.
Take `O=c1c2c3c(sc2nc(N/N=C/c2cn(-c4ccccc4)nc2-c2ccc(Cl)cc2)n1Cc1ccccc1)CCCC3`: the growth is 114% in [1]; 110% in experiment [2]; 107% in [4]; 111% in [10]; 104% in experiment [5]; 94.7% in experiment [6]. The growth in experiment [7] was 110%; in experiment [8] it was 112%.
As to `C(=C\c1nccc2c1[nH]c1ccccc12)/c1ccccc1`, the growth in [1] was 18.7%; in experiment [2], 1.31% (active); in experiment [4], 35%; in experiment [5], 2.59% (active); in [6], 39.3%; in experiment [7], 25.5%. In experiment [8], the growth was 49.6%.
Consider `CCOc1ccc(C(C)=O)cc1NC(=O)c1cccc(-c2nnn(CC)n2)c1`, for which the growth in experiment [1] was 46.8%; in experiment [2], 7.72% (active); in experiment [4], 36.5%; in [10], 22.1%; in [9], 27.3%; in experiment [7], 49.2%.
Regarding `Cc1ccc(OC(=O)c2ccc(Cl)cc2)cc1`, the growth was 102% in [1]; 89.2% in [2]; 103% in experiment [4]; 102% in experiment [10]; 103% in experiment [5]; 94.7% in [6]. For the same compound, the growth in experiment [7] was 99.3%; in experiment [8] it was 106%.
With `CN(C)c1ccc(NC(=O)c2ccc(/C=C/C(=O)c3ncc[nH]3)cc2)cc1`, the growth in experiment [1] is 16.2%; in experiment [2], 11.6%; in experiment [4], 28.3%; in [10], 11.8%; in experiment [9], 68.1%; in experiment [6] it was 70.5%. In addition, the results for the growth in [7] and in [8] were 14.7% and 95.3%, respectively.
Turning to `O=C1C=C(O)C(=O)C(CC2=C(O)C(=O)C=C(O)C2=O)=C1O`, the growth in experiment [1] is 105%; in experiment [2], 107%; in [4] it was 112%; in experiment [10], 102%; in experiment [9] it was 95.2%; in [6], 103%. The growth in experiment [7] was 89.9%; in [8], 110%.
`Cc1cc(N2CCN(c3ccnc4cc(Cl)ccc34)CC2)nc(NC2CCCCC2)n1`: the growth in experiment [1] is 3.54% (active); in experiment [2], 6.72% (active); in [4], 56.6%; in experiment [10] it was 30.7%; in experiment [9], 22.2%; in experiment [6] it was -48.7% (active). The growth in [8] is 23.9%.
For the compound `CCn1c(Cc2ccccc2Nc2c(Cl)cccc2Cl)nnc1SCC(=O)NN1C(=O)/C(=C/c2cc(OC)c(O)c(OC)c2)SC1=S`, the growth in experiment [1] is 50.4%; in experiment [2], 25.5%; in experiment [4] it was 41.9%; in experiment [10], 31.5%; in [5], 26.1%; in experiment [6], 33.2%. In addition, the figures for the growth in [7] and in [8] were 26.8% and 45.7%, respectively.
`CC(=O)c1nc2ccccc2n1CC(=O)c1cccc(Cl)c1`: the growth in experiment [1] was 27.3%; in experiment [2] it was 94%; in [4], 24.1%; in [10] it was 14.3%; in experiment [5], -13.2% (active); in [6] it was 31.5%. For the same compound, the figures for the growth in [7] and in [8] were 36.9% and 67.7%, respectively.
Take `CCOc1cc2c(cc1OCC)C(c1cc(OC)c(O)cc1Cl)NCC2` (configuration not stated): the growth is 86.9% in experiment [1]; 56.9% in experiment [2]; 103% in experiment [4]; 99.8% in experiment [6]; 89.6% in [7]; 99.9% in experiment [8].
Consider `COc1nc2c(c(=O)n1C)CN(Cc1ccccc1)C=N2`, for which the growth was 105% in experiment [1]; 109% in experiment [2]; 91.1% in experiment [4]; 111% in experiment [5]; 116% in [6]; 98.1% in experiment [7]. The growth in experiment [8] is 108%.
For `COC(=O)c1cccc(NC(=O)c2ccc(-c3cccc(N)c3)o2)c1`, the growth in [1] was 96.6%; in experiment [2] it was 107%; in experiment [4] it was 95.5%; in experiment [10], 104%; in experiment [5], 81.8%; in experiment [6], 91.4%. Also, the figures for the growth in experiment [7] and in experiment [8] were 99.6% and 102%, respectively.
